In all, about 330,000 compounds went through this assay and about 10,000 (3%) were called active.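 The calls were made as follows: active = inhibition of at least 50% at 8 µM in the primary screen; inactive = the rest.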 Many of the other results were omitted from the sample, so actives are more common in it than they were.

The target in the test is Protein Mdm4 (Homo sapiens) + E3 ubiquitin-protein ligase Mdm2 (Homo sapiens) (UniProt O15151+Q00987). The test is described as follows: disruptors of Mdm2/MdmX RING complex – cell-based, luminescence, split luciferase, SaOS-2, uHTS, primary screen (AID 485346). Particulars: SaOS-2 split-luciferase Mdm2/MdmX complementation, at 8 µM, active compounds read high.
Protein Mdm4 (Homo sapiens) + E3 ubiquitin-protein ligase Mdm2 (Homo sapiens), sequence (O15151 whole entry, looked up): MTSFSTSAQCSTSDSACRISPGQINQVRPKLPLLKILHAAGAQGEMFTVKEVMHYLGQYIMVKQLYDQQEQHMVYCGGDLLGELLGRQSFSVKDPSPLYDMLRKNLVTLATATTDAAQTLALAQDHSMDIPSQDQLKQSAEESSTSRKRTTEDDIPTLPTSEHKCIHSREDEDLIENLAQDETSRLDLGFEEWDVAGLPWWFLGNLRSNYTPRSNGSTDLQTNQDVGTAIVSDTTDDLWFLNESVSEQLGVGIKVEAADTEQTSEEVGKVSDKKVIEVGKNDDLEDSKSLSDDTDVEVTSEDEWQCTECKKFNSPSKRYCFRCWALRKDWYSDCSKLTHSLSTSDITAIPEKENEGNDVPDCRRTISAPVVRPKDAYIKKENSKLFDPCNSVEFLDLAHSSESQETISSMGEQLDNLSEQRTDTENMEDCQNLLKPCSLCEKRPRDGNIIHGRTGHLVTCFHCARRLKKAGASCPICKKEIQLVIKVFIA
Protein Mdm4 (Homo sapiens) + E3 ubiquitin-protein ligase Mdm2 (Homo sapiens), sequence (Q00987 whole entry, looked up): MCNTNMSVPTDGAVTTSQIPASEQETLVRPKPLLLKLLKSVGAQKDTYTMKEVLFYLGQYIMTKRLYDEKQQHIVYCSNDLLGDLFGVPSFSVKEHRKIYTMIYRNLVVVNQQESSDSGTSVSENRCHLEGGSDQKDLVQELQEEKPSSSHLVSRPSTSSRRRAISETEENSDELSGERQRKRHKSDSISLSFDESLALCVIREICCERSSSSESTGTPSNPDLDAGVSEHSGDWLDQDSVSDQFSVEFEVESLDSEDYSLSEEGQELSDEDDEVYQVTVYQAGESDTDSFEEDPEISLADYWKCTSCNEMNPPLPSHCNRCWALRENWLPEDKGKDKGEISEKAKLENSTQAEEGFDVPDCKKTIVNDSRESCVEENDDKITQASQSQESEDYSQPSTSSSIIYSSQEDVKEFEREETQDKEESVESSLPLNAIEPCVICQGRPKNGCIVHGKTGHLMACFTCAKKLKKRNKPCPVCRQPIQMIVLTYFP
As for `O=C(Nc1ccncc1)c1ccc(Cl)c([N+](=O)[O-])c1`, the inhibition was 6.79% (inactive).

As to `CCC(C)Sc1nc2c(c(=O)[nH]c(=O)n2C)n1CC(O)COc1cccc2ccccc12` (centres undefined), the inhibition is 16.9% (inactive).

Turning to `COc1cccc(C(=O)Nc2nc3ccc(S(C)(=O)=O)cc3s2)c1`, the inhibition is -20.5% (inactive).

`C/C(=N\NC(=O)c1ccc(C)cc1)C1C(=O)c2ccccc2C1=O`: the inhibition is 1.09% (inactive).

Consider `Cc1nc(Cl)cc(N/N=C/c2ccccc2)n1`, for which the inhibition was -5.97% (inactive).

As to `O=[N+]([O-])c1ccc(F)cc1Oc1nc(-c2cccnc2)nc2ccccc12`, the inhibition was 27.2% (inactive).

Consider `Cc1cc(=O)oc2cc(OCC3CC(c4ccccc4Cl)=NO3)ccc12` (centres undefined), for which the inhibition is 63.9% (active).

Turning to `O=C(Nc1ccc2c(c1)OCCO2)C1CCCN(c2ncccn2)C1` (centres undefined), the inhibition was -64.3% (inactive).

Regarding `CC(C)(O)C(=O)NN(C(=O)c1ccccc1)c1cccc(Br)c1`, the inhibition is -9.41% (inactive).

Turning to `COc1ccc(CNC(=O)C[C@H]2C[C@H](C(=O)N3CCOCC3)[C@@]3(CCC4CCCC4)c4[nH]c5ccc(Cl)cc5c4CCN3C2=O)cc1OC`, the inhibition was 92.6% (active).

Regarding `COc1ccc(C(=O)OCC(=O)NCC2CCCO2)cc1[N+](=O)[O-]` (centres undefined), the inhibition is -2.37% (inactive).

Turning to `Cc1cccc(CNS(=O)(=O)c2ccc(-c3cnc(C4CC4)o3)cc2)c1`, the inhibition was 35.8% (inactive).

Regarding `Cc1ccc(S(=O)(=O)N2CCCCC2)cc1NC(=O)CCNC(=O)c1ccccc1`, the inhibition was -6.37% (inactive).

Consider `CC(=O)Nc1ccc(NC(=O)C(NS(=O)(=O)c2ccc3c(c2)OCCO3)C(C)C)cc1` (centres undefined), for which the inhibition is 1.24% (inactive).

In the case of `CCCC[C@@H]1CN=C(N)N1CCc1cccc(F)c1`, the inhibition is -13.6% (inactive).

`O=C(Nc1cc2ccccc2oc1=O)C1CCCCC1`: the inhibition was -82.7% (inactive).

`COc1ccc2nc(/N=C(\N)NC(=O)Nc3ccccc3)nc(C)c2c1`: the inhibition is 29% (inactive).

Regarding `COc1ccc(C2CC(c3ccccc3)=NN2C(=O)c2ccc(Cl)c([N+](=O)[O-])c2)cc1` (centres undefined), the inhibition was 88.8% (active).

For the compound `C#CCSc1nnc(-c2sc3ccccc3c2Cl)o1`, the inhibition is -91.8% (inactive).

`O=C(CN(c1cccc(Cl)c1)S(=O)(=O)c1ccccc1)NN=C1CCCC1`: the inhibition was -14% (inactive).

In the case of `COCCN(C(=O)C(C)C)c1nnc(-c2ccc(C(C)(C)C)cc2)s1`, the inhibition is -22.5% (inactive).

On to `COc1ccc(C(CCN(Cc2ccc(OC)c(OC)c2)C(=O)CCl)c2ccccc2)cc1` (centres undefined), for which the inhibition is 100% (active).

In the case of `Cc1cccc(NC(=S)NCc2ccc3[nH]c4c(c3c2)CCCC4)c1`, the inhibition is 63.6% (active).

Turning to `COc1cc(NC(=O)c2ccc(CNc3c(N4CCCC4)c(=O)c3=O)cc2)cc(OC)c1OC`, the inhibition was -9.99% (inactive).

Regarding `Cc1cc(NC(=O)CSc2nc(C(C)C)nc3sc4c(c23)CCC(C)C4)no1` (centres undefined), the inhibition is 48.9% (inactive).

Take `O=C1CN(C(=O)c2ccccc2F)C(c2ccc(F)cc2)c2cc(F)ccc2N1` (centres undefined): the inhibition is -22.4% (inactive).

Regarding `O=C(NNC(=O)c1cc(S(=O)(=O)N2CCCCC2)ccc1Cl)c1ccccc1O`, the inhibition was 16.6% (inactive).

Turning to `Cc1ccc(S(=O)(=O)NCCC(=O)OCC(=O)N(C)c2ccccc2)cc1`, the inhibition is -1.91% (inactive).

As to `CCc1ccc(CNC(=O)C2CCN(c3nnc(C)c4c(C)n(-c5ccc(C)cc5)nc34)CC2)cc1`, the inhibition was 89% (active).

On to `CC1(C(=O)NNC(=S)NCC2CCCO2)CC1(Cl)Cl` (centres undefined), for which the inhibition was 9.98% (inactive).

As to `Brc1cnc(N2CCCC2)nc1N1CCCCC1`, the inhibition was -7.46% (inactive).

Turning to `COc1ccc(-c2nc3n(c(=O)c2C#N)CCS3)c(OC)c1`, the inhibition was 1.98% (inactive).

`Cc1ccc(-c2nc(C)sc2CC(=O)OCC(=O)Nc2c(F)cccc2F)cc1`: the inhibition was 7.55% (inactive).

In the case of `COc1cc(OC)c2c(-c3cccc(-c4cccc(N)c4)c3)cc(=O)oc2c1`, the inhibition was 75% (active).

Regarding `COc1cccc2cc(C(N)=O)/c(=N\NC(=O)c3ccccc3)oc12`, the inhibition is 56.6% (active).

With `Cc1cccn2c(=O)c3cc(C#N)c(=O)n(CCCN4CCOCC4)c3nc12`, the inhibition is 16% (inactive).

On to `COc1cccc(/C=N/NC(=O)c2[nH]nc3c2CCc2ccccc2-3)c1O`, for which the inhibition was 74.6% (active).

In the case of `CCOc1ccccc1C1CC(c2cccc(NS(C)(=O)=O)c2)=NN1C(=O)c1ccccc1` (centres undefined), the inhibition is 8.21% (inactive).

Regarding `CCOCCCNC(=O)C(NC(=O)c1ccc(=O)[nH]c1)c1ccc(Cl)cc1` (centres undefined), the inhibition is -20.6% (inactive).

In the case of `COc1ccc(C(C(=O)NC2CCCC2)N(CCCO)C(=O)Cn2nnc(-c3ccc(C)o3)n2)cc1` (centres undefined), the inhibition was -6.39% (inactive).

Regarding `O=C(CSc1nc(Nc2ccccc2)nc(N2CCOCC2)n1)Nc1cc(Cl)ccc1O`, the inhibition was 81.9% (active).

Regarding `O=C(CCc1nc2ccccc2c(=O)[nH]1)OCC(=O)c1cccc(Cl)c1`, the inhibition is 30.6% (inactive).

With `Cc1cccc(C(=O)OC(C)C(=O)NC2CCCc3ccccc32)c1O` (centres undefined), the inhibition was 28.3% (inactive).

In the case of `CC(Sc1nnc(CNC(=O)c2ccccc2F)n1C)C(=O)Nc1nccs1` (centres undefined), the inhibition is -5.88% (inactive).

As for `CC(C)=CC(=O)Nc1nnc(-c2ccc(F)cc2)s1`, the inhibition was 80% (active).

Take `CCCCCCSc1ccc([C@@H]2[C@H]3C(=O)N(CC)C(=O)[C@H]3[C@]3(C(=O)OC)CCCCN23)cc1`: the inhibition was 29.8% (inactive).

Regarding `c1ccc(-c2nccc(-c3ccc(-n4cnc5ccccc54)cc3)n2)nc1`, the inhibition was 28.4% (inactive).

For `Cc1ccccc1OCCOc1ccc([N+](=O)[O-])cc1/C=N/n1cnnc1`, the inhibition was 58.7% (active).

Regarding `Cc1ccc(C(=O)O)cc1NC(=O)c1ccc(Cn2nc(C)c(Cl)c2C)o1`, the inhibition was 2.65% (inactive).

In the case of `O=C1C(C=NCC2CCCO2)=C(O)c2ccccc21` (centres undefined), the inhibition was -17% (inactive).

Regarding `O=c1c2c3c(sc2n(CCN2CCCC2)c(=O)n1Cc1ccccc1)CCCCC3`, the inhibition is 28.5% (inactive).

For `CCCC(=O)Nc1ccc(C(=O)N/N=C/c2ccc[nH]2)cc1`, the inhibition is 70.3% (active).

Consider `CO[C@@H]1[C@@H](OC(N)=O)[C@@H](O)C(Oc2ccc3c(O)c(NC(=O)c4ccc(O)c(CC=C(C)C)c4)c(=O)oc3c2C)OC1(C)C` (some centres undefined), for which the inhibition was 20.1% (inactive).

As for `O=C(COC(=O)CCCN1C(=O)c2cccc3cccc(c23)C1=O)NC1CCS(=O)(=O)C1` (centres undefined), the inhibition is -2.87% (inactive).

On to `Cc1ccc2c(c1)C1C[N+](C)(CC(=O)c3ccccc3)CCC1N2C(=O)c1ccccc1Cl` (centres undefined), for which the inhibition is -17.1% (inactive).

Turning to `O=C(NCc1ccccc1)C1=C[C@@H](C2CCCCC2)C[C@@H](OCc2ccc(CO)cc2)O1`, the inhibition was 55.5% (active).

In the case of `COc1ccc(/C=C/C(=O)Nc2ccc(C)cc2)cc1S(=O)(=O)N1CCOCC1`, the inhibition is 18.3% (inactive).

On to `CCC(C)N1C(=O)S/C(=C/c2ccc(Sc3nc4ccccc4[nH]3)o2)C1=O` (centres undefined), for which the inhibition was 89.2% (active).

For the compound `CC[C@@]1(C(=O)OC)N[C@H](CN(C)C(C)=O)[C@@H]2C(=O)N(C)C(=O)[C@@H]21`, the inhibition was -30.9% (inactive).

With `COC(=O)c1ccc(Oc2nc(NC(C)C)nc(SC)n2)cc1`, the inhibition is 22.5% (inactive).

In the case of `Nc1cc(N2CCCCCC2)c2nonc2c1[N+](=O)[O-]`, the inhibition was 25.5% (inactive).

As for `CC(=O)C1=C(C)NC2=C(C(=O)CC(C)(C)C2)C1C` (centres undefined), the inhibition is 14.7% (inactive).

Take `Cc1ccc(C(C(=O)NCC2CCCO2)N(C(=O)c2snc(C(N)=O)c2N)c2ccc(C(C)C)cc2)o1` (centres undefined): the inhibition was -3.18% (inactive).

For `CC(=O)c1ccc(S(=O)(=O)N2CCC3(CC2)OCCO3)cc1`, the inhibition is -6.56% (inactive).

On to `COC(=O)[C@@]1(C)[C@H]2C(=O)N(Cc3ccccc3)C(=O)[C@H]2[C@H]2CN=C(SCC3CC3)N21`, for which the inhibition is 16.2% (inactive).

As to `Cc1cccnc1NC(=O)c1cccc(S(=O)(=O)N2CCN(c3ccc(F)cc3)CC2)c1`, the inhibition is 28.4% (inactive).

For `CN(C)c1nc2n(c(=O)n1)CCO2`, the inhibition was -0.85% (inactive).

In the case of `CCOC(=O)NC(=O)C(=CNc1cccc(OC)c1)C(=O)NC(=O)OCC`, the inhibition is 9.28% (inactive).

Consider `COc1ccc(CN2CN(C3CCCC3)CSC2=S)cc1`, for which the inhibition was 34.2% (inactive).

Turning to `Cn1nccc1C(=O)NC1CCCc2c1cnn2-c1ccc(F)cc1F` (centres undefined), the inhibition is 26.9% (inactive).

Regarding `CSCCC1NC(=O)N(CC(=O)Nc2cccc(S(=O)(=O)N3CCCCCC3)c2)C1=O` (centres undefined), the inhibition is 2.6% (inactive).

Turning to `COc1ccccc1NC(=O)c1cc(Cl)nc2ccccc12`, the inhibition is -6.72% (inactive).

Turning to `O=C(N/N=C/c1ccc([N+](=O)[O-])cc1)c1c[nH]c2ccccc12`, the inhibition is 12% (inactive).

Consider `COc1cc(OC)c2ccc(=O)oc2c1C(CCN1CCN(c2ccccc2)CC1)c1ccc2c(c1)OCO2` (centres undefined), for which the inhibition was 42.4% (inactive).

As to `COc1ccc(-c2ccc(Nc3ccc(S(=O)(=O)N4CCCC4)cc3)nn2)cc1OC`, the inhibition is 57.4% (active).

Regarding `CC(NC(=O)COC(=O)c1ccc2ccccc2n1)c1ccccc1` (centres undefined), the inhibition is -14.1% (inactive).

Regarding `Cc1cc(C)c(C#N)c(SCC(=O)N(CC(C)C)C2CCS(=O)(=O)C2)n1` (centres undefined), the inhibition is 18% (inactive).

Take `CCN(C(=O)CN1C(=O)/C(=C/c2ccc(F)cc2)SC1=S)C1CCS(=O)(=O)C1` (centres undefined): the inhibition was -3.51% (inactive).

As to `COc1ccc(C)cc1NC(=O)CCCN1C(=O)NC(C)(C)C1=O`, the inhibition was 7.88% (inactive).

For `CCn1nc(C)c(CNC(=O)C2CCC(=O)N(Cc3cccc(F)c3)C2)c1C` (centres undefined), the inhibition was 28.2% (inactive).

As to `Cc1ccc(NC(=O)Nc2nnc(-c3ccncc3)s2)cc1`, the inhibition was 45.1% (inactive).

With `CC(C)C[C@H](NC(=O)Nc1cccc(C(F)(F)F)c1)C(=O)O`, the inhibition was 29.7% (inactive).

Consider `COCCCNC(=O)CN1CCN(Cc2ccccc2Cl)C1=O`, for which the inhibition is -6.08% (inactive).

Take `O=C(N[C@@H](Cc1c[nH]c2ccccc12)C(=O)O)OCC1c2ccccc2-c2ccccc21`: the inhibition was -20.2% (inactive).

As to `CC(=N\NC(=O)c1cc(Br)ccc1O)/C(=N/O)C(=O)Nc1ccccc1`, the inhibition is 36.7% (inactive).

On to `Cn1cc(S(=O)(=O)N2CCN(c3ccc(F)cc3)CC2)c(=O)n(C)c1=O`, for which the inhibition was 8.49% (inactive).

Turning to `CN(Cc1ccccc1)C(=O)c1cccc(C(=O)N(C)Cc2ccccc2)c1`, the inhibition is -13.2% (inactive).

Take `COc1ccc(CNc2ncnc3ccccc23)cc1`: the inhibition was 21.5% (inactive).

For the compound `COC1=CCC2([N+](=O)[O-])CN(CC(=O)O)CC1([N+](=O)[O-])C2` (centres undefined), the inhibition is 4.95% (inactive).

In general, inhibition refers to the relative decrease from the control value, in per cent.

These data come from PubChem BioAssay AID485346 (Sanford-Burnham Center for Chemical Genomics, 2010).
